PubChem BioAssay AID1159580 (chemical genetic matrix, 2015)
Hit rate of the full screen: of about 5,500 compounds, about 2,000 (36%) were called active. About 18% were inconclusive and are not listed. No stated cut-off is given here; in the data, active means normalized growth mostly below about 0.91 (no sharp cut-off); inconclusive means no clear call, values can overlap the other calls; inactive means mostly above about 0.92. This is one part of the list.

Assay: chemical genetic growth profiling, strain panel (AID 1159580);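 further: tested at 20 µM; growth read once vehicle control cultures reached saturation at 30 °C; 1 = growth at the plate median or of vehicle wells; lower values mean less growth of the strain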
Conditions: growth OD
[1] = S. cerevisiae deletion strains, locus YAL013W, strain DEP1, active compounds read low
[2] = S. cerevisiae deletion strains, locus YDR150W, strain NUM1, active compounds read low
[3] = S. cerevisiae deletion strains, locus YGR078C, strain PAC10, active compounds read low
[4] = S. cerevisiae deletion strains, locus YNL322C, strain KRE1, active compounds read low
[5] = S. cerevisiae deletion strains, locus YPL055C, strain LGE1, active compounds read low
[6] = S. cerevisiae deletion strains, locus YAL040C, strain CLN3, active compounds read low
[7] = S. cerevisiae deletion strains, locus YCL061C, strain MRC1 (second series), active compounds read low
[8] = S. cerevisiae deletion strains, locus YDR363W, strain ESC2, active compounds read low
[9] = S. cerevisiae deletion strains, locus YER002W, strain NOP16, active compounds read low
[10] = S. cerevisiae deletion strains, locus YNL128W, strain TEP1, active compounds read low
[11] = S. cerevisiae deletion strains, locus YNL175C, strain NOP13, active compounds read low
[12] = S. cerevisiae deletion strains, locus YNL197C, strain WHI3, active compounds read low
[13] = S. cerevisiae deletion strains, locus YNL224C, strain SQS1, active compounds read low
[14] = S. cerevisiae deletion strains, locus YOR083W, strain WHI5 (second series), active compounds read low

Measured: normalized growth

c1ccc(-c2csc(-c3cccnc3)n2)cc1
active: [1] 0.872 | S. cerevisiae deletion strains, locus YBR229C, strain ROT2, active compounds read low 0.886 | S. cerevisiae deletion strains, locus YCL061C, strain MRC1, active compounds read low 0.853 | S. cerevisiae deletion strains, locus YEL061C, strain CIN8, active compounds read low 0.793 | [3] 0.9 | S. cerevisiae deletion strains, locus YHR030C, strain SLT2, active compounds read low 0.132 | S. cerevisiae deletion strains, locus YJR075W, strain HOC1, active compounds read low 0.855 | S. cerevisiae deletion strains, locus YKL190W, strain CNB1, active compounds read low 0.853 | S. cerevisiae deletion strains, locus YLR039C, strain RIC1, active compounds read low 0.557 | S. cerevisiae deletion strains, locus YLR058C, strain SHM2 (second series), active compounds read low 0.908 | S. cerevisiae deletion strains, locus YLR085C, strain ARP6, active compounds read low 0.275 | S. cerevisiae deletion strains, locus YLR262C, strain YPT6, active compounds read low 0.432 | S. cerevisiae deletion strains, locus YML094W, strain GIM5, active compounds read low 0.772 | S. cerevisiae deletion strains, locus YMR219W, strain ESC1, active compounds read low 0.892 | S. cerevisiae deletion strains, locus YMR263W, strain SAP30, active compounds read low 0.873 | S. cerevisiae deletion strains, locus YNL153C, strain GIM3, active compounds read low 0.887 | S. cerevisiae deletion strains, locus YNL298W, strain CLA4 (second series), active compounds read low 0.74 | [4] 0.94 | S. cerevisiae deletion strains, locus YNR030W, strain Alg12, active compounds read low 0.857 | [5] 0.717 | S. cerevisiae deletion strains, locus YPL241C, strain CIN2, active compounds read low 0.855 | S. cerevisiae deletion strains, locus YPR135W, strain CTF4, active compounds read low 0.377
inactive: S. cerevisiae deletion strains, locus YDL101C, strain DUN1, active compounds read low 0.912 | S. cerevisiae deletion strains, locus YDL134C, strain PPH21, active compounds read low 0.954 | [2] 0.946 | S. cerevisiae deletion strains, locus YHR087W, strain rtc3, active compounds read low 0.938 | S. cerevisiae deletion strains, locus YJR043C, strain POL32, active compounds read low 0.935 | S. cerevisiae strains, strain wild type, active compounds read low 0.949

CNc1ccc2oc(C[C@H]3O[C@@]4(CC[C@H]3C)O[C@H]([C@H](C)C(=O)c3ccc[nH]3)[C@H](C)C[C@H]4C)nc2c1C(=O)O
inactive: [1] 0.976 | [6] 0.929 | [7] 0.951 | [8] 0.928 | [9] 0.997 | [10] 0.98 | [13] 0.924 | [14] 0.906
active: [11] 0.907 | [12] 0.853

CCCCCC(O)c1cccc(OCc2ccc3ccccc3n2)c1 (centres undefined)
inactive: [1] 0.958 | [6] 0.958 | [7] 0.984 | [2] 1 | [8] 0.976 | [9] 1.01 | [3] 0.982 | S. cerevisiae deletion strains, locus YGR229C, strain SMI1, active compounds read low 0.942 | S. cerevisiae deletion strains, locus YMR307W, strain GAS1, active compounds read low 0.996 | [10] 1 | [11] 0.995 | [12] 0.995 | [13] 0.99 | [4] 0.972 | [14] 0.873 | [5] 0.973
